38 compounds from PubChem BioAssay (EPA / NIEHS) can be followed below.

Calls of active or inactive are those of the source. The calls were made as follows: active = hit-call score of the fitted dose curve at least 0.9, where 1 is the maximum; inactive = score below 0.9.

Read-out in the experiment: Basic fibroblast growth factor (bFGF), FGF2 (gene 2247)
The experiment can be described thus: BSK_MyoF_bFGF: BioMAP Diversity Plus: MyoF Assay for Basic fibroblast growth factor (bFGF) Biomarker Activity (AID 2284246). The settings on record: primary human lung fibroblasts. How it is done: BSK_MyoF is a cell-based, multiplexed-readout assay that uses lung fibroblasts, a human […] primary cell, with measurements taken at 24 hours after chemical dosing in a microplate: 96-well plate.BSK_MyoF_bFGF is an assay component measured in the BSK_MyoF assay. It measures bFGF antibody related to regulation of gene expression using ELISA technology.Data from the assay component BSK_MyoF_bFGF was analyzed at the endpoint, BSK_MyoF_bFGF, in the positive analysis fitting direction relative to DMSO as the negative control and baseline of activity. Using a type of binding reporter, gain or loss-of-signal activity can be used to understand protein changes. To generalize the intended target to other relatable targets, this assay endpoint is annotated to the 'growth factor' intended target family, where the subfamily is 'basic fibroblast growth factor '.
The levels of cell surface (or secreted, indicated by the prefix "s") biomarker endpoints were measured by ELISA. Overt cytotoxicity to cells in confluent adherent cultures (all systems other than the BT system) was assessed by measuring total protein levels using sulforhodamine B (SRB) staining in parallel cultures at the time of biomarker measurements, indicated as SRB endpoints. For proliferation assays for adherent cell types, individual cell types are cultured at sub-confluence and relative cell numbers quantified by SRB staining at time points optimized for each system (48 h: 3C and CASM3C systems; 72 h: BT and HDF3CGF systems; 96 h: SAg system). SRB was performed by staining cells with 0.1% SRB after fixation with 10% TCA and reading wells at 560 nm.Viability and proliferation of PBMC (T cells) was quantified by Alamar Blue reduction for the SAg and BT systems. For PBMC viability (referred to as PBMC Cytotoxicity within the assay endpoint names), cells were plated (75,000/well in a 96-well plate) and then chemical samples added for 1 h before addition of activators, SEB and TSST-1 (20 ng/mL final concentration each). Cells were incubated for 90 h. Then, Alamar Blue (20 uL/well) (Invitrogen, Cat DAL1100) was added for 6 h, and the plates were read with a fluorescence microplate reader at 546/580 nm (excitation/emission). For PBMC proliferation, cells were plated and activated as above but incubated for only 16 h prior to addition of Alamar Blue. Plates were read after 6 h.
As for `CC(C)(N=C=O)c1cccc(C(C)(C)N=C=O)c1`, the result was inactive. On the same count and under the same terms, the entry for `CCN(CC)C(=O)N(CC)CC` is “inactive”; for `C=C(C)C(=O)OCCOCCOCCOCCOC(=O)C(=C)C` it is “inactive”. One may read the AC50 as the concentration giving half of the maximal activity seen. In the case of `Oc1c(Cl)cc(Cl)c(Cl)c1Cc1c(O)c(Cl)cc(Cl)c1Cl`, the AC50 is 1.32 µM (active). Take `CC1(C)C2=CCCC(C)(C)[C@]23CC[C@H]1C3`: the outcome was inactive. Still for that read-out and setting: the entry for `O=C1c2ccccc2C(=O)c2c(O)ccc(O)c21` is “inactive”; for `CC(C=O)Cc1ccc(C(C)(C)C)cc1` (stereo not drawn) it is “inactive”; for `CCCCCCCCCCCCCCCC(=O)OC/C=C(C)/C=C/C=C(C)/C=C/C1=C(C)CCCC1(C)C` it is “inactive”. Same read-out and setting: the entry for `CC=Cc1ccc(OCC)c(O)c1` is “inactive”; for `C[C@@H]1CCN(C(=O)[C@H](CCCN=C(N)N)NS(=O)(=O)c2cccc3c2NC[C@H](C)C3)[C@@H](C(=O)O)C1` it is “inactive”. On to `CC(C)(C)CC(C)(C)c1ccc(OCCOCC[N+](C)(C)Cc2ccccc2)cc1`, for which the AC50 was 8.49 µM (active). `O=C1OC2(c3ccccc31)c1ccc(O)c(Br)c1Oc1c2ccc(O)c1Br`: the outcome was inactive. On the same count and under the same terms, the entry for `C=C(C)C(=O)OCCOCCOCCOC(=O)C(=C)C` is “inactive”; for `C1=CC2C3C=CC(C3)C2C1` (stereo not drawn) it is “inactive”.

`CS(=O)(=O)c1ccc(C2=C(c3ccccc3)C(=O)OC2)cc1`: the result was inactive. As for `c1ccc(Oc2ccccc2)cc1`, the outcome was inactive.

Regarding `c1ccc2cc(Nc3ccc(Nc4ccc5ccccc5c4)cc3)ccc2c1`, the outcome was inactive. Consider `CCC(C)c1cc([N+](=O)[O-])cc([N+](=O)[O-])c1OC(=O)OC(C)C` (stereo not drawn), for which the AC50 was 27.7 µM (active). On the same count and under the same terms, the value for `CCCCN(CCCC)C(=O)N(CCCC)CCCC` was 10.1 µM (active); that for `COc1ccc(CCN2CCC(Nc3nc4ccccc4n3Cc3ccc(F)cc3)CC2)cc1` was 7.78 µM (active). The same measure, in the same setting: the figure for `CN(C)C(=S)SC(=S)N(C)C` is 31.9 µM (active). As to `CC(=O)C1(C)CC2=C(CCCC2(C)C)CC1C` (stereo not drawn), the AC50 was 29.3 µM (active). For `Clc1cc(Cl)c(-c2c(Cl)c(Cl)cc(Cl)c2Cl)cc1Cl`, the result was inactive. For the compound `CN(C)C(=O)Nc1ccc(Oc2ccc(Cl)cc2)cc1`, the outcome was inactive. As for `O=C1OC[C@H](Cc2cccc(O)c2)[C@H]1Cc1cccc(O)c1`, the result was inactive. `Cc1cc(CCC(=O)OCCOCCOCCOC(=O)CCc2cc(C)c(O)c(C(C)(C)C)c2)cc(C(C)(C)C)c1O`: the outcome was inactive.

Take `C=C(C)[C@H]1CC=C(C)C(=O)C1`: the result was inactive. Same read-out and setting: the entry for `CSCCC=O` is “inactive”; for `COc1cc(Cl)c(OC)cc1N` it is “inactive”. The same measure, in the same setting: the entry for `CC(=O)c1c(C)c([N+](=O)[O-])c(C(C)(C)C)c([N+](=O)[O-])c1C` is “inactive”; for `IC(I)I` it is “inactive”. The same measure, in the same setting: the entry for `CN(c1nccc(=O)[nH]1)C1CCN(c2nc3ccccc3n2Cc2ccc(F)cc2)CC1` is “inactive”. For `COc1ccc(OC)c(N=Nc2c(O)ccc3ccccc23)c1`, the AC50 was 20 µM (active). On the same count and under the same terms, the value for `C=C(C)C(=O)OCC(CC)(COC(=O)C(=C)C)COC(=O)C(=C)C` was 29.4 µM (active). Take `CCCCOC(=O)CCCCCCCC(=O)OCCCC`: the result was inactive. As for `CC(=O)Nc1ccc(C(=O)CCl)cc1`, the AC50 is 32.5 µM (active). Same read-out and setting: the figure for `c1ccc(CCc2ccccc2)cc1` is 30.4 µM (active). On to `CCCCCC(C=O)=Cc1ccccc1`, for which the outcome was inactive.
